A selection: hits, their analogues and other compounds. The true share with any hit is near 19%.
DT40 TDP1 no CPT: qHTS for Inhibitors of human tyrosyl-DNA phosphodiesterase 1 (TDP1): qHTS in cells in absence of CPT | Potency, µM (top dose mostly 46.2 µM), actives largely listed as inhibitors | DT40 Tdp1-/- hTDP1 cells, no CPT, ATP luminescence, 48 h | hit rate 15% among 420,000 | AID 686978, 2013; note: nearly all actives have a fitted effect of over 55% in size
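Chicken DT40 Tdp1-/- cells stably complemented with human TDP1 were seeded at 400 cells/well with DMSO in place of 20 nM camptothecin. After compound pinning, cells grew at least 48 hr at 37 °C; viability read by CellTiter-Glo luminescence.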
HT1080 IDH1KD tx: qHTS for induction of synthetic lethality in tumor cells producing 2HG: qHTS for the HT-1080-IDH1KD cell line | HT-1080 IDH1 knockdown viability, ATP luminescence, 48 h | Potency, µM (doses to about 46.1 µM), usual class: cytotoxic | hit rate 2% among 360,000 | AID 686971, 2013
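% activity derives from luminescence (CellTiter-Glo), normalised to DMSO and no-cell wells. HT-1080-IDH1KD cells, 750/well, had 48 h compound exposure at 37 °C.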
IL-1B inflam inh: qHTS for Inhibitors of Inflammasome Signaling: IL-1-beta AlphaLISA Primary Screen | THP-1 LPS/ATP IL-1B secretion, AlphaLISA, 16 h; hits give low values | hit rate 4.7% among 360,000 | AID 743279, 2014 | activity change, % at 57.5 µM; in the data active = activity change below about -50%; inconclusive = mostly about -30% to -49%
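THP-1 cells pretreated 1 hr with compounds (up to 57.5 uM final), then stimulated with LPS (250 ng/mL final) plus ATP (1.25 mM final); secreted IL-1B measured by AlphaLISA after 16 hr, decreased signal indicating inhibition.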
HT1080-NT tox: qHTS for induction of synthetic lethality in tumor cells producing 2HG: qHTS for the HT-1080-NT fibrosarcoma cell line | HT-1080-NT fibrosarcoma viability, CellTiter-Glo ATP luminescence, 48 h | Potency, µM (series often up to 46.1 µM), most hits filed as cytotoxic | hit rate 1.6% among 360,000;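 note: NT is the 2HG producing partner of a matched IDH1 knockdown line; nearly all actives have a fitted effect of over 55% in size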
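HT-1080-NT; 750 cells/well; 5% FBS RPMI; 48 h compound, 37 degrees C; CellTiter-Glo luminescence; curve fitting and curve-class assignment.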
TDP1 cell CPT: qHTS for Inhibitors of human tyrosyl-DNA phosphodiesterase 1 (TDP1): qHTS in cells in presence of CPT; hit rate 12% among 420,000; chicken DT40 Tdp1-/-;hTDP1 cells + 20 nM CPT, ATP luminescence, 48 h; AID 686979, 2013; Potency, µM (highest dose often 46.2 µM), actives largely listed as inhibitors; note: nearly all actives have a fitted effect of over 55% in size
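Chicken DT40 Tdp1-/- cells complemented with human TDP1, 400 cells/well, exposed to compounds plus 20 nM camptothecin for at least 48 h at 37 C; viability read as ATP content by CellTiter-Glo luminescence.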
Hits are given with their value; n = inactive; u = inconclusive; x = not tested or not shown; [ ] = remark or other dose. Unless noted, calls come from the whole dose curve; as a rule, active = well fitted curve in the direction sought with a large enough effect; inconclusive = small, poorly fitted or top-dose-only effect, or another doubt; inactive = no such curve, though single readings can be large; an effect the other way counts as inactive or inconclusive.

SMILES	DT40 TDP1 no CPT	HT1080 IDH1KD tx	IL-1B inflam inh	HT1080-NT tox	TDP1 cell CPT
COc1cccc(OCCNC(=O)c2cc(OC)c(OC)c(OC)c2)c1	13µM	n	n	n	u
CN(C)c1ccc(C(=O)Nc2nnc(C3=COCCO3)o2)cc1	u	n	n	n	u
CCOC(=O)N1CCN(C(=O)CSc2nnc(-c3ccc(C)c(C)c3)o2)CC1	14.6µM	n	n	n	u
COCCN(C(=S)Nc1cc(C)cc(C)c1)C(C)c1ccco1 (configuration not stated)	26µM	n	n	n	u
CSc1c(C#N)c(N)nc2sc(C(=O)c3ccccc3)c(N)c12	n	n	-73	n	n
Cn1nnnc1NN=Cc1ccccc1	n	n	n	n	n
Cc1cccc(NC(=S)N2CCC(C(N)=O)(N3CCCCC3)CC2)c1C	n	n	n	n	n
Cc1ccc(-n2nc3c(c2NC(=O)/C=C\c2ccc4c(c2)OCO4)CSC3)cc1	18µM	n	n	n	u
CNC(=O)c1ccc(NC(=O)/C=C/c2cccc(F)c2)cc1	n	u	u	n	n
CCOC(=O)N1CCN(CC(O)COc2ccccc2[N+](=O)[O-])CC1 (configuration not stated)	n	n	n	n	n
Cn1c(=O)[nH]c(=O)c2c1nc(N1CCOCC1)n2Cc1ccccc1	n	x	x	x	u
COc1ccc(C(=O)NCC(=O)OCC(=O)c2cccc3ccccc23)cc1	n	x	x	x	u
O=C(Nc1cccc(F)c1)N1CC[C@@]2(CCCN(C(=O)c3cccc(F)c3)C2)C1	n	x	x	x	n
Cc1noc(C)c1C(=O)N1CCC2(CCN(Cc3ccncc3)CC2)CC1	n	x	x	x	n
O=C(Nc1ccccc1Cl)c1ccc2c(c1)N(Cc1ccc(F)cc1)C(=O)CS2=O (configuration not stated)	u	n	n	n	16µM
CCN1/C(=C\C=C2\C(=O)N(C)C(=S)N2C)Sc2ccccc21	u	n	n	n	n
CCCNC(=O)C/C(C)=N/NC(=O)COc1ccc(C)cc1Br	n	n	n	n	n
O=C1CC(C(=O)N2CCOCC2)C2(CCCCC2)O1 (configuration not stated)	n	n	n	n	n
N#Cc1ccc(OCC(=O)N2CCN(S(=O)(=O)c3ccc(Cl)s3)CC2)cc1	u	n	u	n	16µM
CCOC(=O)c1c(C)nsc1NC(=O)C1CCCCC1	n	n	n	n	n
CCCc1ccc2oc(C(=O)NCCN3CCCC(O)C3)c(C)c2c1 (configuration not stated)	u	23.1µM	-66.3	u	u
C=CCn1c(=NC(=O)CN2C(=O)CCC2=O)sc2cccc(OC)c21	u	n	n	n	u
CCN(C(=O)COC(=O)CCOc1cc(C)ccc1C)c1c(N)n(Cc2ccccc2)c(=O)[nH]c1=O	u	n	n	n	18.4µM
Cc1cccc(C)c1OCC(=O)OC/C(O)=C(\C#N)c1nc2ccccc2[nH]1	21µM	n	n	n	u
O=C(c1[nH]ncc1-c1ccccc1)C1CO1 (configuration not stated)	13µM	u	-73	u	9.2µM
SMILES	DT40 TDP1 no CPT	HT1080 IDH1KD tx	IL-1B inflam inh	HT1080-NT tox	TDP1 cell CPT
COc1cc(C(CCN2CCOCC2)c2c(OC)cc(OC)c3c(C)cc(=O)oc23)cc(OC)c1OC (configuration not stated)	n	n	n	n	u
Cc1cc(=O)n2c3ccccc3n(CC(O)CN3CCN(Cc4ccccc4)CC3)c2c1C#N (configuration not stated)	12µM	n	n	n	12µM
COc1ccc(Nc2oc(/C=C/c3cccc(OC)c3)nc2C#N)cc1	u	x	x	x	18µM
CC(C)(C)[C@@H]1C=C(C(=O)N2CCN(Cc3ccc4c(c3)OCO4)CC2)O[C@H](OCc2ccc(CO)cc2)C1	16µM	n	n	n	u
O=C(/C=C/c1ccc(O)c(O)c1)NC(=O)c1ccccc1O	n[9.04 µM]	n	n	n	n[9.04 µM]
O=S(=O)(c1ccc(SCCOc2ccc(F)cc2)nc1)N1CCCC1	u	n	n	n	n
S=C1SCN(Cc2ccccn2)CN1Cc1ccco1	5.8µM	16µM	n	u	6.5µM
COc1ccc(N2CCN(c3oc(/C=C/c4cc(OC)c(OC)c(OC)c4)nc3C#N)CC2)cc1	3.7µM	x	x	x	2.9µM
CC(Sc1nc(N)cc(=O)[nH]1)C(=O)Nc1sc2c(c1C#N)CCCC2 (configuration not stated)	2.31µM	u	n	n	2.31µM
NC(=O)c1ccccc1NC(=O)CCc1ccccc1	u	n	n	n	u
O=C(Nc1ccc(F)cc1)c1cc(S(=O)(=O)N2CCCCC2)ccc1F	n	n	n	n	n
Cc1nn(Cc2cccc(C(=O)Nc3ccn(Cc4ccccc4F)n3)c2)c(C)c1[N+](=O)[O-]	u	u	n	n[9.24 µM]	23µM
CC1CC(NC(=O)Cc2ccc(Br)cc2)CC(C)(C)C1 (configuration not stated)	u	u	n	u	16µM
O=C(Nc1cc(Cl)cc(Cl)c1)c1ccc(F)c(S(=O)(=O)N2CCCC2)c1	21µM	x	x	x	16µM
O=C(Cn1cnc(Cl)c1Cl)c1ccc(F)cc1	u	n	n	n	n
Cc1ccc(C(O)c2ncc(-c3cccc(C(F)(F)F)c3)[nH]2)cc1F (configuration not stated)	13µM	u	n	u	26µM
O=C(CCNc1ccc(Cl)c(C(F)(F)F)c1)c1ccco1	9.2µM	n	n	n	7.3µM
S=C(NCCc1ccccc1)Nc1ccc(N2CCCCC2)cc1	u	n	n	n	u
CCN(CC)CCn1c(SCC(=O)NCc2ccco2)nc2c(sc3ccccc32)c1=O	u	n	n	n	u
Cn1nnnc1SCCCNCc1cccc(OCc2ccc(F)cc2)c1	23µM	x	x	x	u
CC(C)(C)NC(=S)NNC(=O)c1ccccc1Cl	10µM	n	n	n	15µM
CC1(C)Cc2c(cnn2-c2ccc(F)cc2)C(NC(=O)CN2CCCCC2=O)C1 (configuration not stated)	n	n	n	n	n
O=C(NCC(=O)N(c1ccc(Cl)cc1)C(C(=O)NC1CCCC1)c1ccncc1)c1ccco1 (configuration not stated)	n	n	n	n	n
CCc1ccc(-c2nc(CN3CCC(C(=O)NCCc4ccc(OC)c(OC)c4)CC3)c(C)o2)cc1	u	n	-54	n	16µM
Cc1ccccc1OCC(=O)OCC(=O)NC1CCCC(C)C1C (configuration not stated)	u	n	n	n	n
Cc1ccc(NC(=O)Cn2c(=O)n(Cc3ccccc3)c(=O)c3sc4ccccc4c32)cc1	5.8µM	x	x	x	5.8µM
CCOC(=O)C1CCCN(Cc2c(C(=O)N3CCOCC3)nc3ccccn23)C1 (configuration not stated)	n	n	-68	n	n
O=C(Cn1cnc2sc(-c3ccccc3)cc2c1=O)NCc1ccco1	5.8µM	u	n	u	6.5µM
Cc1csc(NC(=O)CCNC(=O)c2ccccc2Cl)n1	n	n	n	n	n
